Here are results for 49 compounds from PubChem BioAssay AID1456 (Vanderbilt High Throughput Screening Facility, 2008).

SMILES strings stand for the structures. In all, about 190,000 compounds went through this assay and about 4,100 (2.2%) were called active. Shown is part of a subset that was picked to be rich in actives. Unmarked numbers belong to inactive results.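 The calls were made as follows: active = thallium flux slope and its plate-corrected score both differing from the plate sample mean at a set confidence after two filtering rounds, in either direction; inactive = the rest.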

The target of this experiment is Solute carrier family 12 member 5 (Homo sapiens) (UniProt Q9H2X9). The experiment is described as follows: KCC2 cotransporter modulators, thallium flux, primary screen, cell-based, HEK293 KCC2, FluoZin-2 fluorescence, MLSMR (AID 1456).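 Also: slope of fluorescence scaled to starting intensity during 10 to 20 s after thallium.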 Particulars: KCC2 cells, thallium flux FluoZin-2 fluorescence; at 10 µM.
Sequence of Solute carrier family 12 member 5 (Homo sapiens) (Q9H2X9 whole entry, looked up): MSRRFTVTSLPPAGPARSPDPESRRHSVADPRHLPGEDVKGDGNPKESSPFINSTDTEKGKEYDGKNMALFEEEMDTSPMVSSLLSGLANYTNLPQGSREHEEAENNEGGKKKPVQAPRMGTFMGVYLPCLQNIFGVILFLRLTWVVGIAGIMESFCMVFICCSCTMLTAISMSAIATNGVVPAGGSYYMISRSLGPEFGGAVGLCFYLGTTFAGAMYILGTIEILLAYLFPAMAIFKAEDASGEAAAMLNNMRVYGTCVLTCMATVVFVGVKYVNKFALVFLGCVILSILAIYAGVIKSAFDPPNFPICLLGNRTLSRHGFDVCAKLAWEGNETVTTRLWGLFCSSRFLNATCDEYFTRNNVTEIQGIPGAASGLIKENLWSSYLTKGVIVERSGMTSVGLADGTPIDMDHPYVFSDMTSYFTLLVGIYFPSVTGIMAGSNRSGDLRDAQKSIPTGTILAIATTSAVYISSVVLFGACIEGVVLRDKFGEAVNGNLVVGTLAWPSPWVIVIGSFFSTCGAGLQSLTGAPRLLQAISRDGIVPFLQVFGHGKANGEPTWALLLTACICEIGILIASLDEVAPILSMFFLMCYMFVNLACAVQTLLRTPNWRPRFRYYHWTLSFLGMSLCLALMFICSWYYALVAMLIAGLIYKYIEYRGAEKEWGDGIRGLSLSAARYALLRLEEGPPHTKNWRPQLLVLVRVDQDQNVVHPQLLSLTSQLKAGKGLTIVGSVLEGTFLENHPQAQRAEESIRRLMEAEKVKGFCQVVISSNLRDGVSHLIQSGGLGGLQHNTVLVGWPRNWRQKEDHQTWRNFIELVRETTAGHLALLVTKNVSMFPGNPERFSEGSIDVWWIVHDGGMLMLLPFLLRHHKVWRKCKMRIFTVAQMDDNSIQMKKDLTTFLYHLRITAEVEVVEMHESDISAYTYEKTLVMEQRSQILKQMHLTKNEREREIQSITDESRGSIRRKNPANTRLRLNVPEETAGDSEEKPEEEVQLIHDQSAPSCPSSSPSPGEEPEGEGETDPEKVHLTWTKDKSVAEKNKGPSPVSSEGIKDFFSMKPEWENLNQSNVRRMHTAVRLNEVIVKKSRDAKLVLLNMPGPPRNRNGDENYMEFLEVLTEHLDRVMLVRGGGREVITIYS
`Oc1ccc2ccccc2c1C=Nc1ccccc1`: the B-score of Tl+ flux slope (higher = more flux/activation; lower = inhibition) was -0.244.

With `Cn1nnc(NC(=S)NC(=O)c2ccccc2)n1`, the B-score of Tl+ flux slope (higher = more flux/activation; lower = inhibition) was 0.462.

As for `O=C(CC(c1ccccc1)c1cc(Cl)ccc1O)NCCN1CCOCC1` (centres undefined), the B-score of Tl+ flux slope (higher = more flux/activation; lower = inhibition) is -0.0272.

Consider `Fc1ccc2nc(-c3ccccc3)nc(SCc3nnc(-c4ccccc4)o3)c2c1`, for which the B-score of Tl+ flux slope (higher = more flux/activation; lower = inhibition) is 41.8 (active).

`CN1CCN(c2ccc(CNS(=O)(=O)c3cccc(F)c3)cc2)CC1`: the B-score of Tl+ flux slope (higher = more flux/activation; lower = inhibition) was -0.58.

As to `NCC(=O)c1cccc2ccc[n+]([O-])c12`, the B-score of Tl+ flux slope (higher = more flux/activation; lower = inhibition) was 1.34.

With `CC(C)Oc1ccc(Cc2n[nH]c(=S)n2Cc2ccccc2)cc1Cl`, the B-score of Tl+ flux slope (higher = more flux/activation; lower = inhibition) is 0.809.

For `CC(=O)c1cccc(S(=O)(=O)N2CCC(n3nnc4cc(F)ccc43)CC2)c1`, the B-score of Tl+ flux slope (higher = more flux/activation; lower = inhibition) was -0.212.

On to `COc1ccc2c(CN3CCN(S(=O)(=O)c4cccs4)CC3)cc(=O)oc2c1`, for which the B-score of Tl+ flux slope (higher = more flux/activation; lower = inhibition) is -3.36.

On to `C/C(=N/NC(=O)c1cc(Cl)ccc1O)C12CC3CC(CC(C3)C1)C2`, for which the B-score of Tl+ flux slope (higher = more flux/activation; lower = inhibition) was 4.51 (active).

Consider `Cc1cc(C)cc(C(=O)NCC(=O)OCC(=O)N2CCCCC2)c1`, for which the B-score of Tl+ flux slope (higher = more flux/activation; lower = inhibition) was 1.11.

On to `CC(=O)NC(=S)NNC(=O)c1ccc(Br)cc1`, for which the B-score of Tl+ flux slope (higher = more flux/activation; lower = inhibition) is 5.47 (active).

`O=C(NC(=S)N1CCc2ccccc21)c1ccco1`: the B-score of Tl+ flux slope (higher = more flux/activation; lower = inhibition) was 23.3 (active).

Turning to `COc1cc(/C=N/n2c(C)n[nH]c2=S)ccc1OCc1ccccc1`, the B-score of Tl+ flux slope (higher = more flux/activation; lower = inhibition) is 0.899.

As for `CCOC(=O)NNC(=O)c1ccc(Cl)cc1`, the B-score of Tl+ flux slope (higher = more flux/activation; lower = inhibition) is 0.095.

Consider `CCC(C)N1C(=S)SC(C)(C)C1N(O)C(=O)NC1CCCCC1` (centres undefined), for which the B-score of Tl+ flux slope (higher = more flux/activation; lower = inhibition) is 0.793.

For `CCN(CC(=O)Nc1cccc(S(N)(=O)=O)c1)Cc1nc2ccccc2c(=O)[nH]1`, the B-score of Tl+ flux slope (higher = more flux/activation; lower = inhibition) was 1.06.

In the case of `CCOC(=O)C1C(c2ccc(Cl)cc2)NC(=S)NC1(O)C(F)(F)F` (centres undefined), the B-score of Tl+ flux slope (higher = more flux/activation; lower = inhibition) was 1.75.

For the compound `Cc1oc2nc(SCC(=O)Nc3ccc(S(N)(=O)=O)cc3)nc(NC(=O)c3ccccc3)c2c1C`, the B-score of Tl+ flux slope (higher = more flux/activation; lower = inhibition) is 6.29 (active).

As for `O=C(Nc1ccc(Br)cn1)c1ccc([N+](=O)[O-])o1`, the B-score of Tl+ flux slope (higher = more flux/activation; lower = inhibition) is 0.106.

`Cc1cc(=O)[nH]c(SCC(N)=O)c1C#N`: the B-score of Tl+ flux slope (higher = more flux/activation; lower = inhibition) is 0.485.

As to `O=C(Cn1nnc(N2CCCCC2)n1)c1ccc(Cl)c(Cl)c1`, the B-score of Tl+ flux slope (higher = more flux/activation; lower = inhibition) was -0.13.

On to `Cc1nnc2n1N=C(c1ccc3c(c1)NC(=O)CO3)CS2`, for which the B-score of Tl+ flux slope (higher = more flux/activation; lower = inhibition) was -0.931.

For `CCN(CC)CCCN=C(N)N`, the B-score of Tl+ flux slope (higher = more flux/activation; lower = inhibition) was 0.285.

As for `COc1ccc(C(=O)N/N=C(\C)CC(=O)Nc2ccc(Cl)cn2)cc1`, the B-score of Tl+ flux slope (higher = more flux/activation; lower = inhibition) is -0.466.

Take `O=C(Nc1nnc(Cc2ccc(Cl)cc2)s1)c1ccncc1`: the B-score of Tl+ flux slope (higher = more flux/activation; lower = inhibition) is -2.1.

With `CCn1c(O)c(N=NC2=NC(=O)CS2)c2cc(C)ccc21`, the B-score of Tl+ flux slope (higher = more flux/activation; lower = inhibition) was 8.24 (active).

Consider `CCN(CCNC(=O)C1=C(C)C(=O)OC12CCC(C)CC2)c1ccccc1` (centres undefined), for which the B-score of Tl+ flux slope (higher = more flux/activation; lower = inhibition) is 0.78.

On to `COc1cc2c(cc1/C=C1/NC(=O)N(c3ccccc3)C1=O)OCO2`, for which the B-score of Tl+ flux slope (higher = more flux/activation; lower = inhibition) was 0.747.

In the case of `c1ccc(Nc2n[nH]nc2-c2ccccc2)cc1`, the B-score of Tl+ flux slope (higher = more flux/activation; lower = inhibition) was -0.551.

Turning to `Cc1ccc(/C=N/NC(=O)CN2CCN(Cc3ccccc3)CC2)s1`, the B-score of Tl+ flux slope (higher = more flux/activation; lower = inhibition) was 0.187.

As for `COc1cc2[nH]c(=S)n(Cc3ccc(F)cc3)c(=O)c2cc1OC`, the B-score of Tl+ flux slope (higher = more flux/activation; lower = inhibition) was 0.913.

For `Cc1ccc(Oc2cnn(-c3ccccc3)c(=O)c2Br)cc1`, the B-score of Tl+ flux slope (higher = more flux/activation; lower = inhibition) is -2.71.

Take `COc1ccc(-n2c(=S)[nH]c3sc4c(c3c2=O)CCc2ccccc2-4)cc1`: the B-score of Tl+ flux slope (higher = more flux/activation; lower = inhibition) was 11.6 (active).

Turning to `CCn1c(SCC(=O)Nc2sc(C)c(C)c2C#N)nnc1C1CC1`, the B-score of Tl+ flux slope (higher = more flux/activation; lower = inhibition) was 0.253.

For the compound `CN(C)S(=O)(=O)c1cccc(NC(=O)COC(=O)c2cc(=O)[nH]c(=O)[nH]2)c1`, the B-score of Tl+ flux slope (higher = more flux/activation; lower = inhibition) is -0.0283.

For `O=C(O)CCSc1nnc(-c2ccccc2)n1-c1ccccc1`, the B-score of Tl+ flux slope (higher = more flux/activation; lower = inhibition) is 0.407.

Take `CCC(C)(C)NC(=O)C(c1ccc(O)cc1)N(C(=O)Cn1nnc2ccccc21)c1ccc(NC(C)=O)cc1` (centres undefined): the B-score of Tl+ flux slope (higher = more flux/activation; lower = inhibition) is 1.51.

As for `COC(=O)Cn1c(O)c(N=NC(=O)OC)c2ccccc21`, the B-score of Tl+ flux slope (higher = more flux/activation; lower = inhibition) is 1.85.

Consider `Cc1ccc(-c2nc(C#N)c(NCCCn3ccnc3)o2)cc1`, for which the B-score of Tl+ flux slope (higher = more flux/activation; lower = inhibition) was -0.3.

Regarding `CCN(CC)CCCSc1nc2ccccc2s1`, the B-score of Tl+ flux slope (higher = more flux/activation; lower = inhibition) was -0.568.

As to `Cc1c(NC(=O)CSc2cccc3cccnc23)c(=O)n(-c2ccccc2)n1C`, the B-score of Tl+ flux slope (higher = more flux/activation; lower = inhibition) was 4.92 (active).

For the compound `CCCCC(CC)CNC(=O)CCCCn1c(=O)[nH]c2ccsc2c1=O` (centres undefined), the B-score of Tl+ flux slope (higher = more flux/activation; lower = inhibition) is -0.707.

Regarding `COc1ccccc1P(=O)(c1ccccc1)c1ccccc1NC(C)=O` (centres undefined), the B-score of Tl+ flux slope (higher = more flux/activation; lower = inhibition) was 0.0591.

In the case of `O=C(COC(=O)c1cc([N+](=O)[O-])ccc1NCc1ccccc1)NC1CCCCC1`, the B-score of Tl+ flux slope (higher = more flux/activation; lower = inhibition) is -3.78 (active).

In the case of `Cc1cc(C(=O)NNC(=S)Nc2ccccc2C)cs1`, the B-score of Tl+ flux slope (higher = more flux/activation; lower = inhibition) is 4.58 (active).

`O=C(CCc1ccccc1)NNC(=O)c1ccc(Br)cc1`: the B-score of Tl+ flux slope (higher = more flux/activation; lower = inhibition) was -1.74.

Consider `O=C(Nc1nncs1)c1ccccc1NS(=O)(=O)c1cccs1`, for which the B-score of Tl+ flux slope (higher = more flux/activation; lower = inhibition) is -1.71.

Regarding `Cc1nc2ccccc2cc1C(=O)N/N=C/c1ccc([N+](=O)[O-])cc1`, the B-score of Tl+ flux slope (higher = more flux/activation; lower = inhibition) is -1.83.
